Data: PubChem BioAssay (NCATS)
Records with an inconclusive call do not appear. Activity calls are given as the source filed them. Unless noted, calls follow the shape of the dose curve; as a rule, active = well fitted curve in the direction sought with a large enough effect; inconclusive = small, poorly fitted or top-dose-only effect, or another doubt; inactive = no such curve, though single readings can be large; an effect the other way counts as inactive or inconclusive.

Legend:
[1] = biological target: Galactokinase (Homo sapiens) (UniProt P51570); experiment: qHTS Validation Assay for Inhibitors of Human Galactokinase (GALK) (AID 493189)
Galactokinase (Homo sapiens), sequence (P51570 whole entry, looked up): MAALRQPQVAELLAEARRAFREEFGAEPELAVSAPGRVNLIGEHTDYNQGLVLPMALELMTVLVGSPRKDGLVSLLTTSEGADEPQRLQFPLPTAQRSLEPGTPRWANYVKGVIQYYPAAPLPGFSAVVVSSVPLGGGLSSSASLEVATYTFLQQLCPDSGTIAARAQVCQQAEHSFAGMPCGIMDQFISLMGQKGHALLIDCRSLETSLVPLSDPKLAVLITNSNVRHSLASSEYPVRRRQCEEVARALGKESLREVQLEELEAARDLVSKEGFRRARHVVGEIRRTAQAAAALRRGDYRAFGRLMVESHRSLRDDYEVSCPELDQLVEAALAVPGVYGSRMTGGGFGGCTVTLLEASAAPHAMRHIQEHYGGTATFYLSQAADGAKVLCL
Method in brief: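 Compounds were pin-transferred into ATP buffer, then GALK-galactose mix was added (final 5 nM enzyme, 100 uM galactose, 35 uM ATP). After 1 h at room temperature, remaining ATP was measured luminescently.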

[2] = Validation screen for small molecules that induce DNA re-replication in SW480 colon adenocarcinoma cells (AID 504364)
Method in brief: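 Image-based DNA content read-out: Hoechst stain 40 min, total nuclear fluorescence intensity (ex 405 nm, em 500-530 nm) after 48 h compound exposure of 250 SW480 cells/well at 37 C, 5% CO2, versus DMSO vehicle.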

[3] = biological target: Peptidyl-prolyl cis-trans isomerase NIMA-interacting 1 (Homo sapiens) (UniProt Q13526); experiment: qHTS Validation Assay to Find Inhibitors of Pin1 (AID 504536; active = well fitted inhibition curve with a large enough effect in the polarisation, with a control signal flat, not every such curve was filed as active; the % refers to the polarisation)
Peptidyl-prolyl cis-trans isomerase NIMA-interacting 1 (Homo sapiens), sequence (Q13526 whole entry, looked up): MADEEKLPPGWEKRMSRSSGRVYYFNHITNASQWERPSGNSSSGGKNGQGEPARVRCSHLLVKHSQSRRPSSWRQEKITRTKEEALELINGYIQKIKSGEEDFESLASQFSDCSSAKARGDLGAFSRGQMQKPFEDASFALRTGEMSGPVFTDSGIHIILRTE
Method in brief: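 Fluorescence polarization competition: compounds (titration) displace HiFluor-488-labeled Pin1-1b peptide from Pin1 (0.3 uM final) in pH 7.5 HEPES buffer with DTT, 10 min at room temperature; %Activity normalized to no-enzyme wells, curves fitted.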

[4] = biological target: Phosphoglycerate kinase, glycosomal (Trypanosoma brucei brucei) (UniProt P07378); experiment: qHTS Validation Assay to Find Inhibitors of Phosphoglycerate Kinase (AID 504547)
Phosphoglycerate kinase, glycosomal (Trypanosoma brucei brucei), sequence (P07378 whole entry, looked up): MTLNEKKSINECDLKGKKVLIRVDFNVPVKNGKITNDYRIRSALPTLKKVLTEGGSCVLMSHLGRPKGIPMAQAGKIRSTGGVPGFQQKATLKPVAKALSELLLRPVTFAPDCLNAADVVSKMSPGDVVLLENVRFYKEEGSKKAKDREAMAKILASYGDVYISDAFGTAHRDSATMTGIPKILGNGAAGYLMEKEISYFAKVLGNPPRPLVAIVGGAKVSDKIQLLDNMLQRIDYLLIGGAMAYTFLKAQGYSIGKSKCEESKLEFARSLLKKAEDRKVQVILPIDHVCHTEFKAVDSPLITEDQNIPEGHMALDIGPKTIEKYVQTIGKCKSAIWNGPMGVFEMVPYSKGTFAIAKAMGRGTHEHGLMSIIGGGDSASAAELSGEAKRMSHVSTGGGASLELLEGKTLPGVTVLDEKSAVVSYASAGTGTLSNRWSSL
Method in brief: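 Compounds are pinned into the substrate/PGK mixture, and GAPDH (100nM final) is added to start the reaction by producing 1,3-BPG. After 60 minutes at room temperature, Kinase-Glo Plus is added and luminescence is measured 10 minutes later.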

[5] = biological target: phosphoglycerate mutase (Leishmania major) (UniProt Q4Q090); experiment: qHTS Validation Assay to Find Inhibitors of Phosphoglycerate Mutase (AID 504548); settings: Potency: inhibition qHTS; also: series mostly up to about 58 µM
phosphoglycerate mutase (Leishmania major), sequence (Q4Q090 1-553): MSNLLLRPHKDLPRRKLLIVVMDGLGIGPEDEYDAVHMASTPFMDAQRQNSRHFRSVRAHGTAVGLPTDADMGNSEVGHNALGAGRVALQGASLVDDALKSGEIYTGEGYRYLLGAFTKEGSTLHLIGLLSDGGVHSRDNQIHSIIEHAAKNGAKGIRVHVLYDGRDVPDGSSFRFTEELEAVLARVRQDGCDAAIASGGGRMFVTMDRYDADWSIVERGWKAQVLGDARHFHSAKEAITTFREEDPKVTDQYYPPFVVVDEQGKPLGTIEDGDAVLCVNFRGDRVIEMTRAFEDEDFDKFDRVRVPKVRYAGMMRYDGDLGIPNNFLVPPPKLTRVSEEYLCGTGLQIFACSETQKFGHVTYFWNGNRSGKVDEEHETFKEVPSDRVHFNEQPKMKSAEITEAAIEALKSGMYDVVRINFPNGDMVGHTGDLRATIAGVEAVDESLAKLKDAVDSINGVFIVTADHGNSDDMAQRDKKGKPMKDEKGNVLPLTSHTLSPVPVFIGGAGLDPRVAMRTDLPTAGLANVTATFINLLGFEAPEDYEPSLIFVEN
Method in brief: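 Lm PGAM at 1.25 nM final with substrate in 100 mM TEA pH 7.6, 5 mM MgCl2, 0.01% Tween-20; 45 min at room temperature. Kinase-GloPlus added, 10 min, end-point luminescence read.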

[6] = Inducers of the Endoplasmic Reticulum Stress Response (ERSR) in human glioma: Validation (AID 504836)
Method in brief: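 Stably transfected U87-MG glioma cells carrying a GRP78-based luciferase sensor; 16 h compound incubation. Luminescence end-point read 10 min after Bright-Glo addition at room temperature.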

[7] = biological target: Ubiquitin carboxyl-terminal hydrolase 1 (Homo sapiens) (UniProt O94782); experiment: Inhibitors of USP1/UAF1: Pilot qHTS (AID 504865);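 also: rhodamine fluorescence freed from ubiquitin-rhodamine substrate followed over time; top concentration of the series differs between compounds; nearly all actives have a fitted effect of over 35% in size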
Ubiquitin carboxyl-terminal hydrolase 1 (Homo sapiens), sequence (O94782 whole entry, looked up): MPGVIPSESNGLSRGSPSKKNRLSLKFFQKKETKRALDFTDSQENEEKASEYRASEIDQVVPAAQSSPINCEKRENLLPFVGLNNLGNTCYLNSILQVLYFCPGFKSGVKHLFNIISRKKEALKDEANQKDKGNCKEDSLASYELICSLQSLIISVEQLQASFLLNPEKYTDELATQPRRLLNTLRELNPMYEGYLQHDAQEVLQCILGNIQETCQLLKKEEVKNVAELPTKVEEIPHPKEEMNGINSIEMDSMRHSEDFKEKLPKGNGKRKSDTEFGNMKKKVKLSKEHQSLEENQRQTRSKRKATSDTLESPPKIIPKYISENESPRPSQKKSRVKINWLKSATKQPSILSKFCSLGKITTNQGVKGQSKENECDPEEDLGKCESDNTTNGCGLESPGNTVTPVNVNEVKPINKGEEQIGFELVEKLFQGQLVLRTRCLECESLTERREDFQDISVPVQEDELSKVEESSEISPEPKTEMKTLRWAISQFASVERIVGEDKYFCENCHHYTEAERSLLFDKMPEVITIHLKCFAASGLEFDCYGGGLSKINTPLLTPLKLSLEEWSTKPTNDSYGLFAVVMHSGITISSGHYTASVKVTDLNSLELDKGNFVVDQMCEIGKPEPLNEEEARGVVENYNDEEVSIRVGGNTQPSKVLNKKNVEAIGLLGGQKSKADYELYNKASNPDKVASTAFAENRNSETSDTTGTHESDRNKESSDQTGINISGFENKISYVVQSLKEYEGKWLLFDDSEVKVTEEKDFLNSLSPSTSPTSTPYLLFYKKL
Method in brief: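 Kinetic fluorescence assay: 1nM USP1/UAF1, 15 min compound preincubation, then 150nM Ub-Rho; 480/540 nm.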

[8] = qHTS for Inhibitors of ATXN expression: Validation of Cytotoxic Assay (AID 588349)
Method in brief: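 Cytotoxicity counter-screen: ATP-based luminescent viability (CellTiter Glo) after 72 hr exposure of HEK293 cells to a compound titration at 37 degrees C.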

[9] = qHTS for Inhibitors of ATXN expression: Validation (AID 588378); also: series mostly up to about 57 µM; nearly all actives have a fitted effect of over 75% in size
Method in brief: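 Validation of ATXN2 expression inhibitors uses a cell-based luciferase fusion reporter in HEK293 cells, with 24 h compound exposure and paired viability (fluorescence) and reporter (luminescence) end-point reads.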

Measured: Potency

CC(N)Cc1c[nH]c2ccc(O)cc12 (stereo not drawn)
inactive: [1] | [2] | [3] | [4] | [5] | [6] | [7] | [8] | [9]

c1ccc2cc(CC3=NCCN3)ccc2c1
inactive: [1] | [2] | [3] | [4] | [5] | [6] | [7] | [8] | [9]

CC(N)c1cccc(Cl)c1Cl (stereo not drawn)
inactive: [1] | [2] | [3] | [4] | [5] | [6] | [7] | [8] | [9]

Cc1[nH]c2ccc(O)cc2c1CCN
inactive: [1] | [2] | [3] | [4] | [5] | [6] | [7] | [8] | [9]

CCCCCCC(C)(C)c1ccc([C@@H]2C[C@H](O)CC[C@H]2CCCO)c(O)c1
inactive: [1] | [2] | [3] | [4] | [5] | [6]

C[N+]1(C)CCOC(O)(c2ccc(-c3ccc(C4(O)C[N+](C)(C)CCO4)cc3)cc2)C1 (stereo not drawn)
inactive: [1] | [2] | [3] | [4] | [5] | [6] | [7] | [8] | [9]

CN1C2CCC1CC(OC(c1ccccc1)c1ccccc1N)C2 (stereo not drawn)
inactive: [1] | [2] | [3] | [4] | [5] | [6] | [7]

C[C@@H]1O[C@H](C[N+](C)(C)C)CS1
inactive: [1] | [2] | [3] | [4] | [5] | [6] | [7] | [8] | [9]

CP(=O)(O)C1=CCNCC1
inactive: [1] | [2] | [3] | [4] | [5] | [6] | [7] | [8] | [9]

CO[C@H]1CC=C2CCN3CCC4=C(CC(=O)OC4)[C@]23C1
inactive: [1] | [2] | [3] | [4] | [5] | [6] | [7] | [8] | [9]

NC(=O)c1cc(N2CC2)c([N+](=O)[O-])cc1[N+](=O)[O-]
inactive: [1] | [2] | [3] | [4] | [5] | [6] | [7] | [8] | [9]

Cc1o[nH]c(=O)c1CC(N)C(=O)O (stereo not drawn)
inactive: [1] | [2] | [3] | [4] | [5] | [6] | [7] | [8] | [9]

O=[N+]([O-])c1ccc2nc(N3CCNCC3)ccc2c1
inactive: [1] | [2] | [3] | [4] | [5] | [6] | [7]

CC(C)(C)c1o[nH]c(=O)c1CC(N)C(=O)O (stereo not drawn)
inactive: [1] | [2] | [3] | [4] | [5] | [6] | [7] | [8] | [9]

Clc1ccc(N2CC3CCC(C2)N3)nn1
inactive: [1] | [2] | [3] | [4] | [5] | [6] | [7] | [8] | [9]

NC(C(=O)O)c1cc(=O)[nH]o1 (stereo not drawn)
inactive: [1] | [2] | [3] | [4] | [5] | [6] | [7] | [8] | [9]

O=C1CC[C@@]2(O)C3Cc4ccc(O)c5c4C2(CCN3CC2CC2)[C@H]1O5 (stereo partly drawn)
inactive: [1] | [2] | [3] | [4] | [5] | [6] | [7] | [8] | [9]

C[N+](C)(C)CCOC(=O)CBr
inactive: [1] | [2] | [3] | [4] | [5] | [6] | [7] | [8] | [9]

NC(Cc1ccc(N(CCCl)CCCl)cc1)C(=O)O (stereo not drawn)
inactive: [1] | [2] | [3] | [4] | [5] | [6] | [7] | [8]

N#CC(C#N)=Cc1cc(O)c(O)c(O)c1
inactive: [1]

COc1ccc(OC)c(C(O)C(C)N)c1 (stereo not drawn)
inactive: [1] | [2] | [3] | [4] | [5] | [6] | [7] | [8] | [9]
